Experimental data reported in PubChem BioAssay AID1159580 (chemical genetic matrix, 2015).
The whole screen tested about 5,500 compounds, of which about 2,000 (36%) were called active. Roughly 18% stayed inconclusive and do not appear here. Cut-off read from the data, not from the text of the source: active = normalized growth mostly below about 0.91 (no sharp cut-off); inconclusive = no clear call, values can overlap the other calls; inactive = mostly above about 0.92. The list shows a part of the results.

Test: chemical genetic growth profiling, strain panel (AID 1159580);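 note: tested at 20 µM; growth read once vehicle control cultures reached saturation at 30 °C; 1 = growth at the plate median or of vehicle wells; lower values mean less growth of the strain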
Conditions: growth OD

Measured: normalized growth

COc1cc(S(C)=O)ccc1-c1nc2ncccc2[nH]1 (centres undefined)
inactive: S. cerevisiae deletion strains, locus YJR043C, strain POL32, active compounds read low 1 | S. cerevisiae deletion strains, locus YJR075W, strain HOC1, active compounds read low 0.983 | S. cerevisiae deletion strains, locus YKL009W, strain mrt4, active compounds read low 1 | S. cerevisiae deletion strains, locus YKL068W, active compounds read low 0.991 | S. cerevisiae deletion strains, locus YKL085W, strain MDH1 (second series), active compounds read low 1 | S. cerevisiae deletion strains, locus YKL085W, strain MDH1, active compounds read low 1 | S. cerevisiae deletion strains, locus YKL160W, strain elf1, active compounds read low 0.947 | S. cerevisiae deletion strains, locus YKL190W, strain CNB1, active compounds read low 0.991 | S. cerevisiae deletion strains, locus YKR001C, strain vps1, active compounds read low 0.986 | S. cerevisiae deletion strains, locus YKR026C, strain gcn3, active compounds read low 0.98 | S. cerevisiae deletion strains, locus YKR091W, strain srl3, active compounds read low 0.959 | S. cerevisiae deletion strains, locus YLL001W, strain dnm1, active compounds read low 0.919 | S. cerevisiae deletion strains, locus YLL026W, active compounds read low 0.962 | S. cerevisiae deletion strains, locus YLL041C, strain sdh2, active compounds read low 0.97 | S. cerevisiae deletion strains, locus YLR027C, strain aat2, active compounds read low 0.98 | S. cerevisiae deletion strains, locus YLR039C, strain RIC1, active compounds read low 1.03 | S. cerevisiae deletion strains, locus YLR058C, strain SHM2, active compounds read low 0.993 | S. cerevisiae deletion strains, locus YLR102C, strain apc9, active compounds read low 0.999 | S. cerevisiae deletion strains, locus YLR221C, strain rsa3, active compounds read low 1.01 | S. cerevisiae deletion strains, locus YLR258W, strain gsy2, active compounds read low 0.93 | S. cerevisiae deletion strains, locus YLR262C, strain YPT6 (second series), active compounds read low 0.987 | S. cerevisiae deletion strains, locus YLR262C, strain YPT6, active compounds read low 0.994 | S. cerevisiae deletion strains, locus YLR268W, strain sec22, active compounds read low 0.999 | S. cerevisiae deletion strains, locus YLR320W, strain mms22, active compounds read low 0.995 | S. cerevisiae deletion strains, locus YLR330W, strain CHS5, active compounds read low 0.988 | S. cerevisiae deletion strains, locus YLR342W, strain FKS1 (second series), active compounds read low 1 | S. cerevisiae deletion strains, locus YLR342W, strain FKS1, active compounds read low 0.969 | S. cerevisiae deletion strains, locus YLR357W, strain rsc2, active compounds read low 0.915 | S. cerevisiae deletion strains, locus YLR370C, strain arc18, active compounds read low 0.974 | S. cerevisiae deletion strains, locus YLR371W, strain rom2, active compounds read low 0.991 | S. cerevisiae deletion strains, locus YLR384C, strain iki3, active compounds read low 0.961 | S. cerevisiae deletion strains, locus YLR418C, strain cdc73, active compounds read low 1.04 | S. cerevisiae deletion strains, locus YML016C, strain PPZ1, active compounds read low 1 | S. cerevisiae deletion strains, locus YML032C, strain rad52, active compounds read low 0.989 | S. cerevisiae deletion strains, locus YML120C, strain ndi1, active compounds read low 0.971 | S. cerevisiae deletion strains, locus YML124C, strain tub3, active compounds read low 0.993 | S. cerevisiae deletion strains, locus YMR058W, strain fet3, active compounds read low 0.982 | S. cerevisiae deletion strains, locus YMR078C, strain ctf18, active compounds read low 0.989 | S. cerevisiae deletion strains, locus YMR125W, strain sto1, active compounds read low 0.927 | S. cerevisiae deletion strains, locus YMR129W, active compounds read low 0.979 | S. cerevisiae deletion strains, locus YMR205C, strain PFK2, active compounds read low 0.93 | S. cerevisiae deletion strains, locus YMR223W, strain ubp8, active compounds read low 0.998 | S. cerevisiae deletion strains, locus YMR231W, strain pep5, active compounds read low 0.99 | S. cerevisiae deletion strains, locus YMR263W, strain SAP30, active compounds read low 0.975 | S. cerevisiae deletion strains, locus YMR307W, strain GAS1, active compounds read low 1.03 | S. cerevisiae deletion strains, locus YNL067W, strain RPL9B, active compounds read low 1.01 | S. cerevisiae deletion strains, locus YNL071W, strain lat1, active compounds read low 0.97 | S. cerevisiae deletion strains, locus YNL128W, strain TEP1, active compounds read low 0.997 | S. cerevisiae deletion strains, locus YNL153C, strain GIM3, active compounds read low 0.999 | S. cerevisiae deletion strains, locus YNL209W, strain ssb2, active compounds read low 0.98 | S. cerevisiae deletion strains, locus YNL233W, strain BNI4, active compounds read low 0.995 | S. cerevisiae deletion strains, locus YNL248C, strain rpa49, active compounds read low 0.967 | S. cerevisiae deletion strains, locus YNL250W, strain rad50, active compounds read low 0.991 | S. cerevisiae deletion strains, locus YNL271C, strain bni1, active compounds read low 0.997 | S. cerevisiae deletion strains, locus YNL298W, strain CLA4, active compounds read low 0.971 | S. cerevisiae deletion strains, locus YNL307C, strain MCK1, active compounds read low 1 | S. cerevisiae deletion strains, locus YNL322C, strain KRE1 (second series), active compounds read low 0.938 | S. cerevisiae deletion strains, locus YNL322C, strain KRE1, active compounds read low 0.998 | S. cerevisiae deletion strains, locus YNR049C, strain mso1, active compounds read low 0.966 | S. cerevisiae deletion strains, locus YNR052C, strain pop2, active compounds read low 0.976 | S. cerevisiae deletion strains, locus YOL006C, strain TOP1, active compounds read low 1.04 | S. cerevisiae deletion strains, locus YOL012C, strain htz1 1.02 | S. cerevisiae deletion strains, locus YOL147C, strain pex11, active compounds read low 0.982 | S. cerevisiae deletion strains, locus YOR001W, strain rrp6, active compounds read low 1.01 | S. cerevisiae deletion strains, locus YOR061W, strain CKA2, active compounds read low 1.01 | S. cerevisiae deletion strains, locus YOR069W, strain VPS5, active compounds read low 1 | S. cerevisiae deletion strains, locus YOR070C, strain gyp1, active compounds read low 0.993 | S. cerevisiae deletion strains, locus YOR080W, strain dia2, active compounds read low 0.982 | S. cerevisiae deletion strains, locus YOR083W, strain WHI5, active compounds read low 0.936 | S. cerevisiae deletion strains, locus YOR106W, strain vam3, active compounds read low 0.91 | S. cerevisiae deletion strains, locus YOR136W, strain idh2, active compounds read low 0.986 | S. cerevisiae deletion strains, locus YOR144C, strain elg1, active compounds read low 0.99 | S. cerevisiae deletion strains, locus YOR184W, strain ser1, active compounds read low 0.998 | S. cerevisiae deletion strains, locus YOR265W, strain rbl2, active compounds read low 0.967 | S. cerevisiae deletion strains, locus YOR270C, strain vph1, active compounds read low 0.974 | S. cerevisiae deletion strains, locus YOR290C, strain snf2, active compounds read low 0.951 | S. cerevisiae deletion strains, locus YOR316C, strain cot1, active compounds read low 0.991 | S. cerevisiae deletion strains, locus YPL051W, strain arl3, active compounds read low 0.943 | S. cerevisiae deletion strains, locus YPL055C, strain LGE1, active compounds read low 0.925 | S. cerevisiae deletion strains, locus YPL078C, strain atp4, active compounds read low 0.94 | S. cerevisiae deletion strains, locus YPL106C, strain sse1, active compounds read low 0.947 | S. cerevisiae deletion strains, locus YPL240C, strain hsp82, active compounds read low 0.985 | S. cerevisiae deletion strains, locus YPL241C, strain CIN2, active compounds read low 0.992 | S. cerevisiae deletion strains, locus YPR119W, strain clb2, active compounds read low 0.988 | S. cerevisiae deletion strains, locus YPR141C, strain kar3, active compounds read low 0.999 | S. cerevisiae deletion strains, locus YPR163C, strain tif3, active compounds read low 0.982 | S. cerevisiae deletion strains, locus YPR167C, strain met16, active compounds read low 0.999 | S. cerevisiae deletion strains, strain wtn01, active compounds read low 0.975 | S. cerevisiae strains, strain wild type, active compounds read low 1
